Assay results taken from publication PMC5540273 (PLoS ONE, 2017).

Columns and labels:
Details in all cases: concentration: 1 μM, replicates: in singlicate; n = 1
[1] = test system: T1, ERK1
T1 construct: gene MAPK3

[2] = test system: T2, ERK2
T2 construct: gene MAPK1

[3] = test system: T3, ERK3
T3 construct: gene MAPK6

[4] = test system: T4, ERK4
T4 construct: gene MAPK4

[5] = test system: T5, ERK5
T5 construct: gene MAPK7

[6] = test system: T6, ERK8
T6 construct: gene MAPK15

[7] = test system: ERN1
[8] = test system: T7, FAK
T7 construct: gene PTK2

[9] = test system: FER
[10] = test system: FES
[11] = test system: FGFR1
[12] = test system: FGFR2
[13] = test system: FGFR3
[14] = test system: FGFR4
[15] = test system: FGR
[16] = test system: FLT1
[17] = test system: FLT3-autoinhibited
[18] = test system: FLT3
[19] = test system: FLT4
[20] = test system: FRK
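Further: KINOMEscan kinase panel screen.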

| Compound | %Inh [1] | %Inh [2] | %Inh [3] | %Inh [4] | %Inh [5] | %Inh [6] | %Inh [7] | %Inh [8] | %Inh [9] | %Inh [10] | %Inh [11] | %Inh [12] | %Inh [13] | %Inh [14] | %Inh [15] | %Inh [16] | %Inh [17] | %Inh [18] | %Inh [19] | %Inh [20] |
| --- | --- | --- | --- | --- | --- | --- | --- | --- | --- | --- | --- | --- | --- | --- | --- | --- | --- | --- | --- | --- |
| CN(C)CCNS(=O)(=O)c1ccc(-c2ccnc3[nH]ccc23)cc1 [GSK977620] | 2% | 1% | 3% | 10% | 0% | 0% | 8% | 0% | 41% | 0% | 33% | 9% | 5% | 0% | 4% | 38% | 11% | 65% | 15% | 6% |
| CSc1ccc(NC2=C(c3ccc(Cl)cc3)C(=O)NC2=O)cc1 [SB-317658] | 9% | 29% | 11% | 0% | 0% | 13% | 47% | 7% | 0% | 29% | 0% | 9% | 6% | 0% | 29% | 5% | 5% | 1% | 3% | 0% |
| Cl.N#CCc1ccc(Nc2nccc(Nc3ccc(Oc4ccccc4)cc3)n2)cc1 [GW639905] | 0% | 0% | 0% | 0% | 0% | 35% | 10% | 0% | 0% | 0% | 11% | 8% | 13% | 0% | 90.2% | 43% | 23% | 94.5% | 12% | 39% |
| CN(c1ccc(NC(=O)N2CCN(CCCN3CCOCC3)CC2)cc1)c1ccnc(Nc2ccc(CS(C)(=O)=O)cc2)n1.Cl [GW830899] | 0% | 0% | 0% | 8% | 0% | 0% | 0% | 34% | 10% | 0% | 0% | 9% | 8% | 5% | 35% | 73% | 75% | 92.7% | 38% | 32% |
| COC(=O)Nc1nc2ccc(Oc3ccc(NC(=O)Nc4cc(C(F)(F)F)ccc4F)cc3)cc2[nH]1.Cl [GW654607] | 0% | 6% | 16% | 0% | 0% | 97.6% | 10% | 0% | 0% | 0% | 26% | 63% | 11% | 17% | 12% | 99.6% | 27% | 99% | 99.9% | 94.7% |
| CC(=O)Nc1cn2nc(Oc3cccc(NC(=O)c4cccc(C(F)(F)F)c4)c3)ccc2n1 | 0% | 0% | 0% | 0% | 0% | 19% | 0% | 13% | 3% | 0% | 0% | 91.4% | 53% | 50% | 93.1% | 98.5% | 0% | 97.4% | 100% | 99.9% |
| Cc1ccc(O)cc1Nc1ccnc2cc(-c3ccc(CN4CCCCC4)o3)ccc12 [GW557777] | 0% | 0% | 0% | 8% | 20% | 0% | 23% | 0% | 11% | 7% | 25% | 21% | 0% | 2% | 100% | 89% | 8% | 43% | 68% | 99.9% |
| COc1cccc2c(-c3ccncc3)c(-c3ccc(F)cc3)nn12 [GW468513] | 5% | 0% | 0% | 0% | 0% | 16% | 0% | 0% | 13% | 1% | 11% | 0% | 1% | 0% | 13% | 29% | 0% | 22% | 13% | 5% |
| O=C(Nc1c(F)cccc1F)c1cc(C(=O)c2ccccc2F)c[nH]1 [GSK1326180] | 8% | 3% | 9% | 0% | 0% | 0% | 0% | 0% | 0% | 0% | 0% | 0% | 5% | 0% | 0% | 6% | 0% | 1% | 0% | 7% |
| CCn1cnc2c(NCc3ccccc3)ncnc21 [SKF-96418] | 0% | 0% | 7% | 17% | 0% | 4% | 19% | 0% | 0% | 3% | 0% | 0% | 0% | 0% | 0% | 0% | 0% | 0% | 0% | 0% |
| COc1cccc(-c2nc(-c3ccccc3)[nH]c2-c2ccncc2)c1 [SB-610250] | 0% | 0% | 4% | 21% | 14% | 0% | 20% | 0% | 0% | 0% | 0% | 0% | 0% | 5% | 14% | 32% | 5% | 0% | 7% | 28% |
| N#CC1(c2cccc(C(=O)Nc3cccc(Oc4ccc5nc(NC(=O)C6CC6)sc5n4)c3)c2)CC1 | 0% | 0% | 0% | 0% | 0% | 29% | 0% | 17% | 22% | 0% | 92.7% | 95.3% | 70% | 70% | 88% | 98.5% | 16% | 96% | 100% | 98% |
| COc1cccc(NC(=O)NCCNc2ccnc(Nc3ccc(F)cc3)n2)c1 [GSK1379879] | 0% | 0% | 4% | 25% | 0% | 0% | 0% | 0% | 8% | 0% | 0% | 53% | 2% | 9% | 22% | 15% | 0% | 0% | 0% | 11% |
| COc1cccc(C2=C(Nc3cccc(O)c3)C(=O)NC2=O)c1 [SB-390771] | 3% | 0% | 6% | 26% | 0% | 16% | 0% | 0% | 0% | 2% | 0% | 29% | 28% | 19% | 33% | 22% | 0% | 3% | 20% | 11% |
| CC(C)NCC(Cc1ccccc1)NC(=O)c1cc(Br)c(-c2ccnc3[nH]ccc23)s1.Cl.Cl (stereo not drawn) [GSK1383281] | 11% | 0% | 0% | 0% | 0% | 2% | 0% | 20% | 0% | 0% | 86% | 62% | 60% | 64% | 16% | 65% | 0% | 68% | 48% | 0% |
